Measured values from the supplement of paper PMC6555819.

How the values were obtained:
Assay in all cases: PBM binding z-score (relative to random genomic background probes); higher = stronger binding; sequences stand for … in GC…GCGATTGACAGCGTAGAATGAAGG
[1] = system: FXR:RXRa (NR concentration 270 nM, RXRa partner concentration 90 nM)
Method in brief: (§1)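 Custom Agilent 4×180K protein-binding microarrays carried double-stranded probes, each with a 34-nt variable region. These regions held direct-repeat seeds, single-nucleotide variants, half-site ablations and random human genomic background sequences. Ligand-free nuclear receptor dimers were incubated on the arrays for 1 h, antibodies against each partner (one per run) detected binding, and scanned fluorescence was regression-normalized. Binding z-scores take the random background probes as reference.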

[2] = system: LXRa:RXRa (NR concentration 270 nM, RXRa partner concentration 90 nM)
Method in brief: as §1

[3] = system: LXRa homodimer (NR concentration 270 nM)
Method in brief: as §1

[4] = system: LXRb:RXRa (NR concentration 270 nM, RXRa partner concentration 90 nM)
Method in brief: as §1

[5] = system: LXRb homodimer (NR concentration 270 nM)
Method in brief: as §1

[6] = system: PPARa:RXRa (NR concentration 270 nM, RXRa partner concentration 90 nM)
Method in brief: as §1

[7] = system: PPARg:RXRa (NR concentration 180 nM, RXRa partner concentration 90 nM)
Method in brief: as §1

[8] = system: PPARg:RXRa 270nM:90nM, anti-RXR (NR concentration 270 nM, RXRa partner concentration 90 nM)
Method in brief: as §1

[9] = system: PPARg:RXRa 30nM:10nM, anti-RXR (NR concentration 30 nM, RXRa partner concentration 10 nM)
Method in brief: as §1

[10] = system: PPARg:RXRa 90nM:30nM, anti-RXR (NR concentration 90 nM, RXRa partner concentration 30 nM)
Method in brief: as §1

[11] = system: PPARg:RXRa DBDmut IVT, anti-RXR (DBD mutation: RXRa K156A/R161A, NR concentration 270 nM, RXRa partner concentration 90 nM)
Method in brief: as §1

[12] = system: PPARg:RXRa IVT, anti-PPARg (NR concentration 270 nM, RXRa partner concentration 90 nM)
Method in brief: as §1

[13] = system: PPARg DBDmut:RXRa IVT, anti-PPARg (DBD mutation: PPARg1 K132A/R137A, NR concentration 270 nM, RXRa partner concentration 90 nM)
Method in brief: as §1

[14] = system: PPARg DBDmut IVT, anti-PPARg (DBD mutation: PPARg1 K132A/R137A, NR concentration 270 nM)
Method in brief: as §1

[15] = system: PPARg homodimer (NR concentration 180 nM)
Method in brief: as §1

[16] = system: PXR:RXRa (NR concentration 270 nM, RXRa partner concentration 90 nM)
Method in brief: as §1

[17] = system: PXR homodimer (NR concentration 270 nM)
Method in brief: as §1

[18] = system: RARa:RXR (NR concentration 270 nM, RXRa partner concentration 90 nM)
Method in brief: as §1

[19] = system: RARa homodimer (NR concentration 270 nM)
Method in brief: as §1

[20] = system: RARb:RXRa (NR concentration 270 nM, RXRa partner concentration 90 nM)
Method in brief: as §1

Sequence | PBM binding z-score [1] | PBM binding z-score [2] | PBM binding z-score [3] | PBM binding z-score [4] | PBM binding z-score [5] | PBM binding z-score [6] | PBM binding z-score [7] | PBM binding z-score [8] | PBM binding z-score [9] | PBM binding z-score [10] | PBM binding z-score [11] | PBM binding z-score [12] | PBM binding z-score [13] | PBM binding z-score [14] | PBM binding z-score [15] | PBM binding z-score [16] | PBM binding z-score [17] | PBM binding z-score [18] | PBM binding z-score [19] | PBM binding z-score [20]
CGTCAAAGTTCAACTAAGGTAACGCAAAGCACGC | 7.01 | 6.31 | 4.34 | 4.15 | 1.94 | 5.28 | 5.24 | 5.67 | 2.5 | 4.74 | 0.641 | 2.32 | 0.717 | 0.408 | 3.08 | 5.42 | 3.81 | 4.22 | 1.83 | 5.15
TGTCAAAGTTCAAAGGCAACGTAAGTATCCACAC | 6.68 | 6.1 | 4.08 | 3.86 | 1.39 | 5.04 | 8 | 7.39 | 5 | 7.03 | -0.195 | 3.82 | 1.26 | 1.83 | 3.71 | 4.86 | 2.97 | 3.97 | 1.3 | 4.97
CGTCCAGGGTCAGAGAGGTCAGTGAATGCCGAGT | 5.65 | 4.8 | 1.62 | 4.15 | -0.103 | 4.87 | 3.32 | 4.21 | 1.19 | 2.81 | 1.59 | 2.32 | -0.324 | -0.926 | 3.95 | 6.01 | 9.1 | 5.52 | 1.6 | 4.77
TCTCGGAGGACACGAATGTCAGAGCTTTCCAGAG | 0.579 | -0.0398 | -0.547 | -0.175 | -0.958 | 0.22 | -0.0172 | 0.69 | 1.96 | 1.29 | 1.02 | -0.236 | -0.725 | -1.02 | -0.998 | -0.181 | -0.893 | -0.129 | -0.458 | 1.47
CGTCCAAGGTCAAGGACAGTGAAAGAGACTCGAA | 6.84 | 4.98 | 0.198 | 3.81 | 0.401 | 5.57 | 5.12 | 5.16 | 1.84 | 3.73 | 3.23 | 3.38 | 1.03 | -0.206 | 2.55 | 3.63 | 0.575 | 4.25 | 1.12 | 5.22
CCTACTGGGCCATCGGGTCATTGATATCAACGTT | 1.37 | 1.03 | -0.0763 | 1.51 | -0.423 | 3.29 | 3.03 | 4.12 | 1.34 | 3.22 | 3.69 | 5 | 0.365 | -0.0654 | 1.81 | 1.9 | -0.0623 | 2.47 | -0.279 | 1.9
ATATGTAGGTTACATCCGGGTCATTCGGGCTATG | 2.27 | 4.61 | 1.71 | 2.96 | 1.11 | 4.42 | 5.83 | 5.08 | 2.18 | 4.17 | 7.29 | 7.46 | 3.23 | 1.74 | 1.58 | 3.48 | 1.47 | 3.61 | 0.896 | 2.27
AGTAAAAGTTCAGGACGAGGTAACGTAAAGCACG | 3.83 | 3.28 | 1.42 | 1.75 | 0.493 | 2.63 | 1.81 | 2.14 | 0.671 | 1.29 | -0.481 | 0.814 | 0.943 | 1.31 | 1.74 | 2.71 | 1.45 | 2.39 | 0.986 | 3.85
TTACCAAGGTGAAAGGTTGTTGATGCACGCCTTG | 1.23 | 1.15 | -0.416 | 1 | -0.595 | 3.78 | 5.72 | 6.02 | 4.55 | 6.25 | 2.7 | 4.17 | 0.253 | 0.316 | 0.571 | 1.28 | -0.373 | 2.32 | 0.397 | 1.63
